Hits are enriched below; roughly 2.4% of the tested compounds scored in any of these assays.
Cruzain Triton: cruzain (T. cruzi) inhibition with detergent. P25779. purified cruzain, Z-FR-AMC fluorescence, 0.01% Triton. Potency, µM, for the others: max response, negative = inhibition, hits mostly inhibitors. actives 0.43% (n = 200,000). AID 1478;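 further: plate controls were neutral wells for no effect and buffer without enzyme for full effect; nearly all actives have a fitted effect of over 40% in size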
Target sequence (P25779 123-467 limits assumed): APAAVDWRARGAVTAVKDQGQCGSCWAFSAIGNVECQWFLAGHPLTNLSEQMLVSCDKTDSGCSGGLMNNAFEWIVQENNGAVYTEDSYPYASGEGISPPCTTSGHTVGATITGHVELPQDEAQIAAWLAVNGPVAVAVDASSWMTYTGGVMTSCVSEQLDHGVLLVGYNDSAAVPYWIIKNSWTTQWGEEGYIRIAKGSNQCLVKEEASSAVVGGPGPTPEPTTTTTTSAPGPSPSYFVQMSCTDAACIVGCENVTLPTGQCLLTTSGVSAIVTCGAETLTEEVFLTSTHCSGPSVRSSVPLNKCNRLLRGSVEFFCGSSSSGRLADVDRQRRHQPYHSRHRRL
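Detergent-containing run (0.01% Triton X-100) in acetate buffer pH 5.5 with 5 mM DTT: enzyme at 1.5 nM final, 15 min compound preincubation at room temperature, then 2 uM Z-FR-AMC substrate. Activity taken as 60 s fluorescence increase at 360/450 nm.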
Cruzain inh noDet: inhibitors of Trypanosoma cruzi cruzain without detergent. AID 1476. actives 2.3% (n = 200,000). Potency, µM, for inactives: max response, negative = inhibition, actives largely listed as inhibitors. P25779. purified cruzain, Z-FR-AMC fluorescence, no detergent;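 further: plate controls were enzyme without inhibitor for no effect and buffer without enzyme for full effect; nearly all actives have a fitted effect of over 40% in size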
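Detergent-free condition (0.00005% Triton X-100) in acetate buffer pH 5.5 with DTT. 1.5 nM enzyme and compound were pre-mixed 15 min, then 2 uM Z-FR-AMC substrate added; reaction progress from fluorescence change between first and third reads (60 s).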
Numbers without * were called inactive; ? = inconclusive. The call rests on the fitted dose curve; in most records, active means well fitted curve in the direction sought with a large enough effect; inconclusive means small, poorly fitted or top-dose-only effect, or another doubt; inactive means no such curve, though single readings can be large; an effect the other way counts as inactive or inconclusive. Potency means the concentration at half of the fitted maximal effect.

SMILES | Cruzain Triton | Cruzain inh noDet
C[C@@]1(C(NC(=O)c2ccccc2)c2ccc(-c3ccccc3)cc2)C[C@H]1C1CCCCC1 (stereo partly specified) | -3% | 10µM*
Cc1ccc(CNC(=O)c2ccc(CS(=O)(=O)c3ccccc3C)o2)cc1 | -2% | -2%
COc1cccc(CNC(=O)c2ccc(CSc3nc4ccncc4n3Cc3cccc(C)c3)cc2)c1 | -5% | -19%
Cc1ccc2cc(/C=C3\N=C(c4ccccc4)OC3=O)c(N3CCOCC3)nc2c1 | -12% | ?
Cc1cc(C)n(C(C[N+](=O)[O-])c2ccc(Cl)cc2)n1 (stereo unspecified) | -5% | 20µM*
CCOc1ccccc1NC(=O)c1cnn2c(C(F)F)cc(-c3ccccc3)nc12 | -3% | -19%
NC1=Nc2ccccc2Oc2ccccc21 | ? | 25µM*
Cc1ccc(CNS(=O)(=O)c2cc3c(cc2Cl)NC(=O)CO3)o1 | 9% | -2%
O[C@@H](c1cc(-c2ccc(Cl)cc2)nc2ccccc12)C1CCCCN1 (stereo partly specified) | 3% | -9%
COCCCN(C(C)=O)c1nc(-c2ccccc2)cs1 | -3% | 10%
N#CCc1c(C#N)c(N)nc(N2CCN(Cc3ccc4c(c3)OCO4)CC2)c1C#N | -5% | -27%
Cc1cc(F)c(Nc2ncnc3cc(OCc4ccccc4)ccc23)cc1O | 4% | ?
N#Cc1ccc(CSc2nnc(NC(=O)C3CCCO3)s2)cc1 (stereo unspecified) | -2% | -6%
COc1cccc(NC(=O)C(C)n2c(=O)cc(C(F)(F)F)c3c(C)nn(C)c32)c1 (stereo unspecified) | -2% | ?
Cc1cnn(C(=S)NCCc2ccccc2)c1 | 16µM* | 13µM*
CC(C)c1ccc(C2N3CC4([N+](=O)[O-])CN2CC([N+](=O)[O-])(C3)C4(C)C)cc1 (stereo unspecified) | 2% | 10µM*
CC(C)(C)NC(=O)NC(=O)COC(=O)c1cccc(F)c1 | -4% | -7%
CN1c2ccccc2C(C)(C)C12C=Cc1cc(O)ccc1O2 (stereo unspecified) | -12% | 0%
Cc1cc(NC(=O)COC(=O)c2cc3c(s2)CCC(C)C3)no1 (stereo unspecified) | 2% | 32µM*
COc1cccc(CSc2nc3n(n2)C(CC(C)C)C(C(=O)Nc2ccccc2C)=C(C)N3)c1 (stereo unspecified) | 2% | -4%
COc1cc(/C=C2/SC(=S)N(CC(=O)Nc3nc4ccccc4s3)C2=O)cc(OC)c1OC | -4% | 13µM*
Cc1ccc(Nc2nc(-c3sc(NC(=O)c4cccc(Cl)c4)nc3C)cs2)cc1 | 6% | 4µM*
Cc1ccc(C)c(NC(=O)/C(C#N)=C/c2cn(CC(=O)NCc3ccco3)c3ccccc23)c1 | 11% | 7.9µM*
NCC1CCC(N)C(O[C@@H]2C(O)[C@H](O[C@H]3OC(CO)C(O)C(N)C3O)[C@@H](N)C[C@H]2N)O1 (stereo partly specified) | 3% | 15%
COC(=O)c1c(C)sc(-c2c(-c3ccc(F)cc3)[nH]c3[nH]c(=O)[nH]c(=O)c23)c1O | -9% | -6%
SMILES | Cruzain Triton | Cruzain inh noDet
Cc1ccc(-n2ncc(C(=O)N3CCN(Cc4ccccc4)CC3)c2C2CCN(C(=O)OC(C)(C)C)CC2)c(C)c1 | 0% | -1%
COc1ccccc1NC(=O)c1ccc(NC(=O)COC(=O)C(C)C)cc1 | -4% | 3%
COC(=O)c1ccc(C(=O)Nc2cc(Cl)ccc2Cl)cc1NC(=O)c1ccc(N(C)C)cc1 | -5% | 3.2µM*
Cc1ccc(N=c2c([N+](=O)[O-])nn(-c3ccccc3)n2O)c(C)c1 | -7% | ?
CCc1ccc(NC(=O)N2CC(C)Oc3ccc(C)cc32)cc1 (stereo unspecified) | 1% | 2%
CC1(C)C(C(=O)O)N2C(=O)CC2S1(=O)=O (stereo unspecified) | 1% | 3%
COc1ccccc1NC(=O)Cn1c(=O)n(Cc2ccco2)c(=O)c2oc3ccccc3c21 | -2% | -5%
Cc1ccc(CNc2ccc3c(c2)OCO3)cc1 | -3% | 25µM*
Cc1c(C)n(Cc2ccc(F)cc2)c2ccc(C(=O)Nc3ccc(Cl)cc3)cc12 | 3% | 25µM*
CCCC(=O)Nc1nc2c(s1)CC(C(C)(C)C)CC2 (stereo unspecified) | 0% | -9%
CC1Cc2ccccc2N1C(=O)CSc1ccccc1 (stereo unspecified) | -1% | -7%
Cc1cc(-n2c(C)cc(C(=O)CN3C(=O)NC4(CCCCC4C)C3=O)c2C)no1 (stereo unspecified) | 6% | -30%
CCOCCCNC(=O)C(c1ccc(C)cc1)N(Cc1ccc2c(c1)OCO2)C(=O)c1ccc(NC(C)=O)cc1 (stereo unspecified) | -1% | ?
O=C(CCC1N=C2c3ccccc3N=C(SCc3cccc(F)c3)N2C1=O)NCc1cccs1 (stereo unspecified) | -2% | 4%
COc1cccc(-c2nc(NC3CCNCC3)c3ccccc3n2)c1 | 8% | -6%
O=C(NNC(=O)c1cc2cc3ccccc3nc2s1)c1cccc(C(F)(F)F)c1 | -10% | 25µM*

Assay outcomes: PubChem BioAssay, National Center for Advancing Translational Sciences (NCATS)
